Screening data deposited in PubChem by Pan Lab, Icahn School of Medicine at Mount Sinai.
This excerpt belongs to a sample that is enriched for hits.
RBX1-CUL1 inh: inhibitors of human ROC1-CUL1 ubiquitin ligase activity; in vitro K48 di-Ub FRET, acceptor:donor ratio, 45 min; actives 0.6% (n = 140,000); inhibition, % at 10 µM; E3 ubiquitin-protein ligase RBX1 (Homo sapiens) + Cullin-1 (Homo sapiens), P62877+Q13616; in the data active means inhibition above about 25%
Target sequence (P62877 whole entry, looked up): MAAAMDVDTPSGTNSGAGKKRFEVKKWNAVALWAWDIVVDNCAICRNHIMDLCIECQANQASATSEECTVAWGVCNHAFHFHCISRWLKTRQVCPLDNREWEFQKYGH
Target sequence (Q13616 whole entry, looked up): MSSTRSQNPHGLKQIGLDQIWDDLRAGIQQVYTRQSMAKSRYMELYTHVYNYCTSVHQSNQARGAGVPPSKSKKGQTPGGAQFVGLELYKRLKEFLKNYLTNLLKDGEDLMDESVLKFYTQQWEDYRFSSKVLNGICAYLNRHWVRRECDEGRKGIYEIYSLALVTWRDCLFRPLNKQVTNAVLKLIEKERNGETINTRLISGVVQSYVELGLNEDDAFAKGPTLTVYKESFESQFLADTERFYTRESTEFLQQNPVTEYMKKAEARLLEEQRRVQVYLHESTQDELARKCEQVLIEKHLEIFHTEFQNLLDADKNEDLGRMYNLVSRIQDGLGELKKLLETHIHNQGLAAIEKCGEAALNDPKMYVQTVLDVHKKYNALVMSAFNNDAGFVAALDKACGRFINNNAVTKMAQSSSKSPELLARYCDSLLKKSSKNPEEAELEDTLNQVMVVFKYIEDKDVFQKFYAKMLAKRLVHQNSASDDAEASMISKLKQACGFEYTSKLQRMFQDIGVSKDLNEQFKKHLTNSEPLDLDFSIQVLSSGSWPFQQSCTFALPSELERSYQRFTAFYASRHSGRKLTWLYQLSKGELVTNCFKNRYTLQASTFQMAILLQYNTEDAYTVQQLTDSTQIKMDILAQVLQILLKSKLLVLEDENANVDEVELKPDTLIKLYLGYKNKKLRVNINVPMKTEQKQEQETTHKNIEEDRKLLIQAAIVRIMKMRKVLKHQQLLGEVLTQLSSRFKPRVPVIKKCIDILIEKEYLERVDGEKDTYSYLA
Of the large screens only hits and unclear results are named; the others gave an inactive call.

COC(=O)C1=C2C(=CC3(C)CC(C)(C)CC2(C(=O)OC)C3)CC1(C)C (stereo unspecified)	none
CC1=Nc2nc(CCCO)nn2C(c2ccc(Cl)c(Cl)c2)C1C(=O)Nc1ccccc1C (stereo unspecified)	none
Cc1ccc(OC(C)C(=O)N2CCCCC2)cc1C (stereo unspecified)	none
O=C(CN1C(=O)c2cccc3cccc1c23)Nc1ccc2c(c1)OCO2	none
CCOc1cc[n+](CC)c(-c2ccccc2)n1	none
Cc1ccc(N2C(=O)/C(=C/c3cc(C)n(-c4ccccc4)c3C)C(=O)N(c3ccccc3)C2=S)cc1C	none
COc1ccccc1/C=C/C(=O)C1C=C(Br)C=C(Br)C(=O)C1=O (stereo unspecified)	RBX1-CUL1 inh 27.6
O=C(NCCN1CCOCC1)c1cnn2c(C(F)(F)F)cc(-c3ccc(F)cc3)nc12	none
CCOc1cc(/C=C2/C(=O)NN(c3ccc(Cl)cc3)C2=O)cc(I)c1OC	RBX1-CUL1 inh 39
O=C1C2C(C(=O)N1c1ccccc1)N1C(c3ccco3)C3C(=O)N(c4ccccc4)C(=O)C3N1C2c1ccco1 (stereo unspecified)	none
O=C(O)c1cc(N2C(=O)/C(=C\c3ccc(-c4ccc(Br)cc4)o3)C=C2c2ccccc2)ccc1O	RBX1-CUL1 inh 97
CC(=O)Oc1c(C)c(=O)n(C)c2ccccc12	none
CN(C)CCSC1(c2ccccc2)c2ccccc2CSc2ccccc21 (stereo unspecified)	none
Cc1ccccc1COc1ccc(Br)cc1/C=C1\C(=O)NN(c2ccccc2)C1=O	RBX1-CUL1 inh 49
CCOC(=O)c1ccc(N2C(=O)C3C(C2=O)C2(c4ccc(Cl)cc4)C(=O)C3(c3ccc(Cl)cc3)C(c3ccccc3)=C2c2ccccc2)cc1 (stereo unspecified)	none
CC1=NNC(=O)C1N=Nc1c(C)n(C)n(-c2ccccc2)c1=O (stereo unspecified)	RBX1-CUL1 inh 39
Cn1cc(/C=C\C(=O)N2CCc3ccccc32)cn1	none
CCc1c(OC(C)=O)c2ccccc2n(C)c1=O	none
O=C1NC(=S)N(c2ccccc2)C(=O)/C1=C/c1cc(Br)ccc1O	none
COc1cc(C)c(S(=O)(=O)Nc2ccc(I)cc2)cc1C	none
O=c1c2cnc3nc(-c4ccccc4)nn3c2ccn1CCc1ccccc1	none
O=C1NN(c2ccc(Br)cc2)C(=O)/C1=C\c1ccccc1OCc1ccccc1	none
CC1(C)OC2OC(C(O)c3cc(O)c4c(c3O)C(=O)c3ccccc3C4=O)C(C)(O)C2O1 (stereo unspecified)	RBX1-CUL1 inh 65
COc1ccc(/C=C2\C(=O)NN(c3ccc(Cl)cc3)C2=O)cc1OC	none
CCOC(=O)C1=CN(c2ccc(F)cc2)C=C(C(=O)OCC)C1c1cccc(Cl)c1	none
Nc1c(Cl)cc2nn(-c3ccccc3)nc2c1Br	RBX1-CUL1 inh 31.2
CNCc1cn(C2CCN(C(=O)c3ccc4ncccc4c3)CC2)nn1	none
O=C(/C=C/c1cc[n+](CC(=O)c2ccc3cccc4c3c2CC4)cc1)c1ccc2cccc3c2c1CC3	RBX1-CUL1 inh 87
CC1=NN(c2ccc(C)cc2)C(=O)/C1=C\c1ccc(OC(C)C)cc1	none
CCN(C(=O)c1cccnc1)c1ccccc1C(=O)O	none
COc1cc(C2C(C(=O)c3ccc4c(c3)OCCO4)C(=O)C(=O)N2Cc2ccco2)ccc1O (stereo unspecified)	none
CN(C)c1cc(N/N=C/c2ccc(OCc3ccc(F)cc3)cc2)nc(N(C)C)n1	none
Cc1ccc(C)c(-c2[nH]c3c(c2-c2c(-n4cccc4)n(C)c(=O)n(C)c2=O)c(=O)n(C)c(=O)n3C)c1	none
O=C1NN(c2ccccc2)C(=O)/C1=C/c1ccccc1OCc1ccc(Cl)c(Cl)c1	none
CN1C(=S)N(c2ccccc2)C(=O)C1N=Nc1ccc(O)cc1 (stereo unspecified)	none
Fc1ccc(CN2CCOc3ccc(CN4CCC(Oc5cccnc5)CC4)cc3C2)cc1F	none
CCc1ccc(NC(=O)CN(c2cc(C)cc(C)c2)S(=O)(=O)C2C(=O)NC(=O)N=C2C)cc1 (stereo unspecified)	none
COc1cc([C@@H]2C[C@H]3CN(C4CCCC4)C(=O)[C@]34CCCN24)cc2c1OCO2	none
CC(C)CN(C)c1ccc(C(=O)N2CCC(CN3CCCC3=O)CC2)cn1	none
Cc1c(Sc2c(C)n(C)n(-c3ccccc3)c2=O)c(=O)n(-c2ccccc2)n1C	none
COc1ccccc1N=Cc1cc2c(cc1O)OC(=N)C(C#N)C2c1cccc(F)c1 (stereo unspecified)	none
O=C(CCn1cccn1)N1CCC(C2CCN(c3ncccn3)CC2)C1 (stereo unspecified)	none
Cc1cc(C)c(C#N)c(SCc2nc3cccc(C)n3c2Br)n1	none
O=C1C(=O)c2c(C(=O)c3ccccc3)coc2C=C1Br	RBX1-CUL1 inh 104
CCOC(=O)C=CCn1nnn(-c2ccc(Cl)cc2)c1=O	none
CCc1nn2c(N)c(C=C3C=C(Cl)C(=O)C(Cl)=C3)c(=O)nc2s1	none
CCc1ccc(C2Sc3ccccc3N=C3c4ccccc4C(=O)C32)cc1 (stereo unspecified)	none
CCOc1ccc(S(=O)(=O)N2CCOCC2)cc1	none
COc1ccc(-n2nc(C)c3[nH]c(-c4ccoc4)nc32)cc1	none
Cc1ccc(OCCCOc2ccc(Br)cc2/C=C2\C(=O)NN(c3ccccc3)C2=O)cc1	RBX1-CUL1 inh 61
O=C(Cc1cccs1)Nc1ccccc1O	none
CCOC(=O)c1ccc(-c2ccc(/C=C3/C(=N)N4N=C(c5ccc(C)cc5)SC4=NC3=O)o2)cc1	none
CCCCCCCCCCCCCCCCCCN(C)c1ccc(/C=C/c2cc[n+](C)cc2)cc1	none
S=c1sc2ccccc2n1CNc1cccc(Br)c1	none
CCOC(=O)c1c(NC(=O)c2c(F)cccc2F)sc(C)c1-c1cccc(Cl)c1	none
O=C(CSc1nc(-c2ccccc2)c(-c2ccccc2)[nH]1)c1ccc(O)c(O)c1O	RBX1-CUL1 inh 101.4
CCC(=O)N1N=C(c2ccc(Br)cc2Br)CC1c1ccc(OC)c(OC)c1 (stereo unspecified)	none
CCOC(=O)c1c(C)sc(-c2c(-c3cccc(Cl)c3)[nH]c3c2c(=O)n(C)c(=O)n3C)c1O	RBX1-CUL1 inh 45
COc1cc(/C=C2/C(=N)N3N=C(c4ccco4)SC3=NC2=O)cc(OC)c1OC	none
Cc1cn2c3c(=O)n(Cc4ccc(Cl)cc4)c(=O)n(C)c3nc2n1CCO	none
CCOC(=O)c1c(C)sc(-c2c(-c3cc(C)ccc3C)[nH]c3c2c(=O)[nH]c(=O)n3C)c1O	RBX1-CUL1 inh 49
CCCCCCCCCOc1ccc(C#CC(=O)O)cc1	RBX1-CUL1 inh 99
CCSc1nnc(NC(=O)/C=C/c2ccco2)s1	none
CCOc1ccccc1/C=C1\C(=O)NN(c2ccc(Br)cc2)C1=O	none
CC(C)CCNC(=O)c1ccccc1SC(C)C	none
O=C1CC(CSc2nc3ccccc3[nH]2)=NC(=O)N1	none
CN=C1CC=C(Br)C=C(C(=O)/C=C/c2ccc(Cl)cc2Cl)C1=O	none
COC(=O)c1ccc2ncccc2c1	none
Cc1ccc(C(=O)c2coc3c2C(=O)C(=O)c2ccccc2-3)cc1	none
COCC(=O)Nc1ccccc1C(=O)O	none
O=C(/C=C\c1ccco1)Nc1cccc(C(=O)Nc2cccc(O)c2)c1	none
O=C(O)C1=NN(c2ccccc2)C(=O)/C1=C\c1ccc(Cl)cc1Cl	RBX1-CUL1 inh 40
COc1ccc(CN2CCOc3ccc(C(O)Cc4ccccc4)cc3C2)c(OC)c1 (stereo unspecified)	none
CN(C)c1cc(N/N=C/c2ccc(-c3ccc(C(=O)O)cc3)o2)nc(N(C)C)n1	RBX1-CUL1 inh 62.5
Cc1ccc(C(=O)C(C(=O)/C=C/c2cccc(O)c2)=C2SCCCCS2)cc1	none
O=C1NN(c2ccccc2)C(=O)/C1=C\c1cc(O)ccc1Br	none
Cc1ccc(NC(=O)CN2C(=O)c3ccc4c5c(ccc(c35)C2=O)CC4)cc1	RBX1-CUL1 inh 37.8
Cc1ccc(-c2cnc3c(c2)CCC3(C#N)C#N)cc1	none
CCOc1c(/C=N/NC(=O)c2ccc(NS(=O)(=O)c3ccc(C)cc3)cc2)cccc1OC	none
